In PubChem BioAssay AID1476 (National Center for Advancing Translational Sciences (NCATS), 2009):
The campaign covered roughly 200,000 compounds. About 4,500 (2.2%) were called active. About 12% were inconclusive and are not listed. The sample holds actives, similar compounds and a random draw of the others, so the mix is not that of the screen. A number with no mark means an inactive call. Calls follow the shape of the dose curve; as a rule, active = well fitted inhibition curve with a large enough effect; inconclusive = small, poorly fitted or top-dose-only effect, or effect the other way; inactive = flat fitted curve, though single readings scatter.

Each compound was assayed against Cruzipain (Trypanosoma cruzi) (UniProt P25779) (assay: qHTS Assay for Promiscuous and Specific Inhibitors of Cruzain (without detergent)). Conditions: purified cruzain, Z-FR-AMC fluorescence, no detergent.
Method in brief: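 Purified cruzain at 1.5 nM, pre-incubated 15 min with compound at room temperature in 100 mM sodium acetate pH 5.5, 5 mM DTT, 0.00005% Triton X-100. Reaction started with 2 uM Z-FR-AMC; AMC fluorescence increase over 60 s gives rate.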
Also: nearly all actives have a fitted effect of over 40% in size.
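For max response, negative = inhibition in this document: plate controls were enzyme without inhibitor for no effect and buffer without enzyme for full effect.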
Potency is read from the fitted curve at half-maximal effect.

Sequence of Cruzipain (Trypanosoma cruzi) (P25779 123-467 limits assumed): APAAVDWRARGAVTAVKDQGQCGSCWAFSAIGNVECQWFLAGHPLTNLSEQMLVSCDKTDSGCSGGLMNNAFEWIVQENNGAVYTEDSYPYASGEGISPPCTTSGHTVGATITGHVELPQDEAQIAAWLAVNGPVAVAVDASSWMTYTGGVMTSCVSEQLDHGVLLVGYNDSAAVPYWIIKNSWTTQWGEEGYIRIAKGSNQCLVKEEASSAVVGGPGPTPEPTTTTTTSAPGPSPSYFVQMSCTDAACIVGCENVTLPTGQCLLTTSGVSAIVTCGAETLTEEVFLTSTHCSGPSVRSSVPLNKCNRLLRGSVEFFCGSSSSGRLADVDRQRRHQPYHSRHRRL

Compound | max response, negative = inhibition [%] | Potency
O=C(c1ccc2c(c1)N(Cc1ccccc1)C(=O)c1ccccc1S2(=O)=O)N1CCC(Cc2ccccc2)CC1 | 1.2 | 
CCc1ccc(NC(=O)CN2CCSc3ccc(S(=O)(=O)N4CCCC4)cc32)cc1 | -26.3 | 
Cc1ccccc1CSc1nc(-c2ccccc2)nc2c1Cc1c(CO)cnc(C)c1O2 | -5.34 | 
CN(C(=O)c1ccc2c(c1)N(Cc1cccc(Cl)c1)C(=O)c1ccccc1S2=O)C1CCCCC1 (stereo not drawn) | -3.62 | 
Brc1ccc(/C=N/N2CCN(C3c4ccccc4-c4ccccc43)CC2)s1 |  | 12.6 µM (active)
Cc1cccc(NC(=O)c2sc(-c3ccccc3)nc2-c2ccc([N+](=O)[O-])cc2)c1 |  | 20 µM (active)
O=c1cc(Cn2nnc(-c3ccc(Cl)cc3)n2)nc2sccn12 | 0.777 | 
c1cncc(-c2nc(N3CCNCC3)c3ccccc3n2)c1 | 0.953 | 
COC(=O)c1ccc(CSc2nnc(NC(C)C)s2)cc1 | 5.53 | 
N#CC1=C(SCc2ccc(C#N)cc2)N=C(N)C(c2nc(-c3ccccc3)cs2)C12CCCCC2 (stereo not drawn) |  | 10 µM (active)
Cc1cccc(-n2ccnc2SCC(=O)Nc2cccc3ccccc23)c1C | -4.61 | 
Cc1ccccc1CNC(=O)CCc1cn(Cc2ccccc2C)c2ccccc12 | 0.523 | 
Cc1ccc2nc(S(=O)(=O)O)[nH]c2c1 | -1.87 | 
O=S(=O)(c1ccc2nc(N3CCN(c4cccc(Cl)c4)CC3)ccc2c1)N1CCCCC1 | -14.3 | 
CC(=O)CCC(=O)c1ccc2ccccc2c1 | 1.86 | 
O=c1cc(CN2CCN(c3cccc(Cl)c3)CC2)c2cc3c(cc2o1)CCCC3 |  | 12.6 µM (active)
CSc1ccc(CCNC(=O)C2CCN(c3nnc(-n4cccc4)s3)CC2)cc1 |  | 31.6 µM (active)
Cc1ccc(-c2nnc(SCC(=O)NCc3ccccc3)nc2-c2ccc(C)cc2)cc1 | -17.5 | 
O=C(c1ccc2c(c1)N(Cc1ccc(Cl)cc1)C(=O)c1ccccc1S2(=O)=O)N1CCCCC1 | 0.0442 | 
CCc1cccc(NC(=O)CN(c2ccc(C)c(C)c2)S(=O)(=O)c2ccsc2C(=O)OC)c1 | -9.83 | 
COc1ccc(OCCCC(=O)NCCc2ccccc2)cc1 | -1.93 | 
Cc1nc2ccccn2c(=O)c1NC(=O)c1c(F)cccc1F | -1.01 | 

Compound | max response, negative = inhibition [%] | Potency
Cc1cc(Cl)ccc1NC(=O)Cc1ccc(NC(=O)N2CCCCc3ccccc32)cc1 | 8.39 | 
CC(=O)N1CCCc2ccc(NS(=O)(=O)c3ccc(F)cc3F)cc21 | 8.5 | 
COc1cccc(C(=O)Nc2ccc(N3CCCC3)cc2)c1 | -20.3 | 
CC(C)CC(NS(=O)(=O)c1ccc2c(c1)oc(=O)n2C)C(=O)NCc1ccccc1Cl (stereo not drawn) | -14 | 
Cc1cccc2c1-c1sc(C(=O)Nc3ccc(F)cc3F)cc1CO2 | -26.4 | 
Cc1ccc(OCCSc2nc(-c3cccs3)nc3cc(=O)[nH]n23)cc1Cl | 3.5 | 
COc1ccccc1NC(=O)CSC1=Nc2ccccc2C2=NC(CC(=O)NCc3cccs3)C(=O)N12 (stereo not drawn) | -5.88 | 
COc1ccc(OC)c2sc(N3CCN(C(=O)C4COc5ccccc5O4)CC3)nc12 (stereo not drawn) | -0.959 | 
Cc1cccc(N2C(=O)c3cccnc3C2=O)c1 | -4.26 | 
COC(=O)Cc1nc2ccccc2[nH]1 | -1.4 | 
CCn1cc(C(=O)NCc2ccc(C)cc2)c(=O)c2cc(S(=O)(=O)N3CCc4ccccc4C3)ccc21 | -8.13 | 
COC(=O)c1ccc(C2NC(=O)NC(C)=C2C(=O)N(C)C)cc1 (stereo not drawn) | -7.98 | 
O=C(Nc1ccc2c(c1)OCO2)c1sc2cc(Cl)ccc2c1Cl |  | 10 µM (active)
CCCN(CCC)C(=O)C1CCCN(c2ncnc3c2nc2n3CCCCC2)C1 (stereo not drawn) | 9.35 | 
O=C1OC(c2ccc(Cl)cc2)=N/C1=C\c1cccnc1 | -2.62 | 
Cc1ccc(NC(=O)CSc2nc3c([nH]c4ccccc43)c(=O)n2-c2ccccc2)cc1Cl | 2.09 | 
Cc1cc(C(=O)CSc2nc(N)cc(=O)[nH]2)c(C)n1CCc1ccc(Cl)cc1 |  | 12.6 µM (active)
O=C(/C=C/c1ccco1)Nc1ccc(Oc2ccccc2)cc1 | -5.89 | 
CCOC(=O)c1c(NC(=O)c2cccs2)sc(C)c1C | 6.07 | 
Cc1ccc(N2C(=O)C3C(c4ccccc4)(C2=O)C3(c2ccccc2)c2ccccc2)cc1 (stereo not drawn) |  | 25.1 µM (active)
O=C(Cn1c(=O)n(Cc2ccccc2)c(=O)c2sc3ccccc3c21)Nc1ccccc1F | 9.77 | 
COCCn1c(=O)c(-c2cccs2)nc2cncnc21 | 2.13 | 

Compound | max response, negative = inhibition [%] | Potency
Cc1ccc(NC(=O)CSc2nc3c([nH]c4ccccc43)c(=O)n2-c2ccccc2)c(C)c1 | 12.6 | 
CN(CCCC(=O)Nc1nccs1)S(=O)(=O)c1ccc(Cl)cc1 | -7.25 | 
Cc1ccc(-c2cc(C(=O)N/N=C/C=C/c3ccco3)c3ccccc3n2)cc1C |  | 25.1 µM (active)
Cc1ccc(-n2c(SCC(=O)c3ccccc3)nc3c([nH]c4ccccc43)c2=O)cc1 | -13.1 | 
Cc1cc(-c2csc(N)n2)c(C)n1-c1ccccc1 |  | 25.1 µM (active)
O=C(O)c1ccc(Nc2nc(-c3ccccc3)c3cc(Br)ccc3n2)cc1 | 27.1 | 
CC1(c2ccccc2)CC(C)(C)N(C(=O)c2cc([N+](=O)[O-])cc([N+](=O)[O-])c2)c2ccccc21 (stereo not drawn) |  | 25.1 µM (active)
COc1ccc(C(=O)Nc2onc3c2CCCC3)cc1 | -6.11 | 
O=c1cc(CN2CCN(S(=O)(=O)/C=C/c3ccccc3)CC2)c2ccc(O)cc2o1 | -11.9 | 
CCOc1ccc(CNC(=O)Cn2cc3c(n2)-c2c(oc(C(=O)N4CCCC4)c2C)CC3)cc1 | 23.3 | 
CN1CCN(C(CNC(=O)c2ccccc2F)c2ccc3c(c2)OCO3)CC1 (stereo not drawn) | 7.63 | 
O=C(Cn1ncc2c3ccccc3n(Cc3ccccc3)c2c1=O)NC1CCCCCC1 | 10.4 | 
COc1ccc(OCCCn2c(C)nc3cc(C)c(C)cc32)cc1 | 11.2 | 
Cc1ccc(-n2c(SCC(=O)Nc3ncc(Cl)cc3Cl)nc3ccccc32)cc1 |  | 20 µM (active)
CCC(=O)N1CCc2cc(S(=O)(=O)NC(C(=O)Nc3ccc(C(C)=O)cc3)C(C)C)ccc21 (stereo not drawn) | -5.8 | 
C/C(=N\Nc1nc2ccccc2[nH]1)c1cccs1 |  | 25.1 µM (active)
Cc1ccc(C)c(Cn2c(=O)n(CCC(=O)NCc3ccc4c(c3)OCO4)c(=O)c3sccc32)c1 | -5.68 | 
CC(C)NC(=O)C(=O)NCCN1CCN(S(=O)(=O)c2ccc(Cl)cc2)CC1 | -2.28 | 
COc1ccc(Cl)cc1NC(=O)C(C)Sc1nc2c(c(=O)[nH]1)CCCC2 (stereo not drawn) | -3.86 | 
COc1ccc(C(=O)NNC(=S)NC(=O)c2ccccc2[N+](=O)[O-])cc1 | -1.55 | 
O=C(COC(=O)c1cc(=O)[nH]c2ccccc12)Nc1nc(-c2cccc(Br)c2)cs1 |  | 15.8 µM (active)
Cc1ccc(-c2nnc(Nc3ccc(OCC(N)=O)cc3)c3ccccc23)cc1S(=O)(=O)NCC1CCCO1 (stereo not drawn) | 7.01 | 

Compound | max response, negative = inhibition [%] | Potency
NC(=O)N1CCCC1C(=O)Nc1ccc(Cl)c(Cl)c1 (stereo not drawn) | -7.92 | 
O=C(CCn1c(=O)c2sccc2n(Cc2ccc(F)cc2)c1=O)NCc1ccc2c(c1)OCO2 | 2.68 | 
Clc1cccc(N=C2NN=C(c3ccc4c(c3)OCCO4)CS2)c1 |  | 10 µM (active)
CCOC(=O)c1c(NC(=O)C2CCN(S(=O)(=O)c3ccc(Cl)cc3)CC2)sc2c1CCCC2 |  | 15.8 µM (active)
Cc1ccc(-c2cc(C(=O)Oc3ccccc3Cl)no2)cc1C | 0.973 | 
COC(=O)c1sccc1NC(=O)COc1ccc(Cl)cc1 | -7.31 | 
Cc1cc(C)c2nc(NC(=O)C3CCCO3)sc2c1 (stereo not drawn) | 0.42 | 
Cc1ccc(N=C2NC(=O)/C(=C/C=C/c3ccco3)S2)cc1C | -3.89 | 
COc1ccc2ncc3c(-c4ccc(C)c(C)c4)nn(CC(=O)NC4CCCC4)c3c2c1 | 1.87 | 
Cc1ccc(-c2nc(CS(=O)(=O)CC(=O)NCc3ccccc3Cl)c(C)o2)cc1 | -2.75 | 
Cc1ccc(S(=O)(=O)N(CC(=O)Nc2ccc(Cl)cc2Cl)c2ccccc2C)cc1 | -29.7 | 
CCc1nn(CC(=O)N2CCN(c3cccc(C(F)(F)F)c3)CC2)c(=O)c2cc3occc3n12 | -20.3 | 
Cc1ccc(C2=N/C(=C\c3ccc(OS(=O)(=O)c4ccc(C)cc4)cc3)C(=O)O2)cc1 |  | 20 µM (active)
COC(=O)CN(C(=S)Nc1ccc(Cl)cc1)C1CC(=O)N(c2ccc(OC)cc2)C1=O (stereo not drawn) | -5.17 | 
CCOc1ccc(C(=O)N2CCN(CCc3ccccn3)CC2)cc1 | -2.86 | 
CCOc1ccc(NC(=O)CSc2nc3c(c(=O)n2-c2ccccc2OC)SCC3)cc1 | -2.8 | 
O=C1N(Cc2ccccc2)c2ccc(Cl)cc2C1(O)c1c[nH]c2ccccc12 (stereo not drawn) | 18.9 | 
CCOC(=O)c1cc(-c2ccccc2)n(-c2cccc(C(=O)Nc3cc(OC)cc(OC)c3)c2)c1C | -4.47 | 
Cc1nn(-c2ccccn2)c2c1C(c1ccncc1)C1=C(CC(C)(C)CC1=O)N2 (stereo not drawn) | -9 | 
O=C(COc1ccccc1F)NNC(=O)c1ccc(N2CCCCC2)c([N+](=O)[O-])c1 | -11.1 | 
Cn1cc(/C=C/c2nc3ccccc3c(=O)n2-c2cccc([N+](=O)[O-])c2)c2ccccc21 |  | 10 µM (active)
CC(=O)c1c(Nc2ccccc2)sc(C(=O)c2ccccc2)c1C | 5.34 | 
